The results in this text go back to ChEMBL document CHEMBL4513141, “CO-ADD screening of NIH (USA) - Clinical Collection” (2021).

SMILES strings stand for the structures. Measured potencies and affinities stand elsewhere.

The term Inhibition denotes the drop in the measured response relative to a control, in per cent.

The subject of one experiment is Klebsiella pneumoniae. Conditions: Concentration 20 uM; ASSAY_TEST Inhibition of Bacterial Growth; detection method Absorption (OD600); MEDIA CAMHB; plate type 384well; NBS; CORNING #3640; time 18 hr.
The test system of another experiment is Candida albicans. Conditions: 20 µM.
The subject of a further experiment is Cryptococcus neoformans. Conditions: Concentration 20 uM; ASSAY_TEST Inhibition of Fungal Growth; detection method Resazurin; Absorption (OD600-OD570); plate type 384well; NBS; CORNING #3640. (The colour change of resazurin is a common sign of viable cells or microbes.)

Consider `COc1nc(C)nc(Cl)c1NC1=NCCN1.Cl` [MOXONIDINE HYDROCHLORIDE], for which the Inhibition amounted to 3.54% in the experiment with Klebsiella pneumoniae, 3.01% in the experiment on Candida albicans and 0.52% in the experiment with Cryptococcus neoformans.
Consider `CN(C)CCC(c1ccc(Cl)cc1)c1ccccn1.O=C(O)/C=C\C(=O)O` (configuration not stated) [CHLORPHENIRAMINE MALEATE], for which the Inhibition amounted to 2.46% in the experiment with Klebsiella pneumoniae, 4.73% with Candida albicans and 0.1% with Cryptococcus neoformans.
The like results for `CN1CC(=O)N2[C@H](c3ccc4c(c3)OCO4)c3[nH]c4ccccc4c3C[C@@H]2C1=O` were, in that order, 2.98%, -1.32% and -3.58%.
Consider `CC(N)C12CC3CC(CC(C3)C1)C2.Cl` (configuration not stated) [RIMANTADINE HYDROCHLORIDE], for which the Inhibition was 8.19% in the experiment on Klebsiella pneumoniae, 2.89% in the experiment with Candida albicans and -3.72% with Cryptococcus neoformans.
Taken in the same sequence, the figures for `CS(=O)(=O)c1ccc(-c2cc(Br)sc2-c2ccc(F)cc2)cc1` [DUP-697] were 2.25%, 5.12% and -8.07%.
On to `Nc1nc(=O)c2nc(CNc3ccc(C(=O)N[C@@H](CCC(=O)O)C(=O)O)cc3)cnc2[nH]1` [FOLIC ACID], for which the Inhibition in the experiment with Klebsiella pneumoniae is 12.05%; with Candida albicans it was 1.12%; in the experiment on Cryptococcus neoformans it was -7.28%.
As for `CC(=O)OCC(=O)[C@@]1(O)CC[C@H]2[C@@H]3C[C@H](C)C4=CC(=O)C=C[C@]4(C)[C@H]3[C@@H](O)C[C@@]21C` [METHYLPREDNISOLONE ACETATE], the Inhibition was 10.69% with Klebsiella pneumoniae, -0.69% in the experiment with Candida albicans and -0.41% in the experiment with Cryptococcus neoformans.
Taken in the same sequence, the figures for `O=C(O[C@H]1[C@H](Oc2ccccc2COC(=O)C2(O)C=CCCC2=O)O[C@H](CO)[C@@H](O)[C@@H]1O)c1ccccc1` (some centres not stated) [TREMULACIN] were 9.15%, 3.13% and -9.11%.
The like results for `CC[C@]1(O)C[C@@H]2CN(CCc3c([nH]c4ccccc34)[C@@](C(=O)OC)(c3cc4c(cc3OC)N(C)[C@H]3[C@@](O)(C(N)=O)[C@H](O)[C@]5(CC)C=CCN6CC[C@]43[C@@H]65)C2)C1.O=S(=O)(O)O` [VINDESINE SULFATE] were, in that order, 6.96%, 3.45% and 0.45%.
Taken in the same sequence, the figures for `Cc1cccc(C)c1NC(=O)C1CCCCN1C.Cl` (configuration not stated) [MEPIVACAINE HYDROCHLORIDE] were 9.49%, -0.43% and -0.84%.
Regarding `C[C@]12CC[C@@H]3c4ccc(OS(=O)(=O)[O-])cc4CC[C@H]3[C@@H]1CCC2=O.[Na+]` [ESTRONE SODIUM SULFATE], the Inhibition in the experiment on Klebsiella pneumoniae is 1.74%; in the experiment with Candida albicans, 3.72%; in the experiment on Cryptococcus neoformans, -4.65%.
The like results for `CCC1=C[C@H]2CN(C1)Cc1c([nH]c3ccccc13)[C@@](C(=O)OC)(c1cc3c(cc1OC)N(C)[C@H]1[C@@](O)(C(=O)OC)[C@H](OC(C)=O)[C@]4(CC)C=CCN5CC[C@]31[C@@H]54)C2.O=C(O)C(O)C(O)C(=O)O.O=C(O)C(O)C(O)C(=O)O` were, in that order, 8.46%, 4.55% and -7.91%.
Consider `Cc1[nH]cnc1CN1CCc2c(c3ccccc3n2C)C1=O.Cl` [ALOSETRON HYDROCHLORIDE], for which the Inhibition is 15.86% with Klebsiella pneumoniae, 2.6% in the experiment on Candida albicans and -5.48% in the experiment on Cryptococcus neoformans.
With `CC[C@H]1OC(=O)[C@H](C)C(=O)[C@H](C)[C@@H](O[C@@H]2O[C@H](C)C[C@H](N(C)C)[C@H]2O)[C@](C)(OC)C[C@@H](C)C(=O)[C@H](C)[C@@H]2N(CCCCn3cnc(-c4cccnc4)c3)C(=O)O[C@@]21C`, the figures for the Inhibition in the experiment on Klebsiella pneumoniae, in the experiment with Candida albicans and in the experiment on Cryptococcus neoformans were 3.48%, 0.39% and -1.28%, respectively.
Taken in the same sequence, the figures for `CCC(=C(c1ccccc1)c1ccc(OCCN(C)C)cc1)c1ccccc1` were 0.16%, 5.96% and 1.89%.
`Cl.O=C1c2c(O)ccc(O)c2C(=O)c2c(NCCNCCO)ccc(NCCNCCO)c21`: the figures for the Inhibition in the experiment with Klebsiella pneumoniae, in the experiment with Candida albicans and in the experiment with Cryptococcus neoformans were 7.11%, -4.12% and 21.29%, respectively.
Turning to `C/C=C1/[C@H]2C=C(C)C[C@]1(N)c1ccc(O)nc1C2`, the Inhibition with Klebsiella pneumoniae was 13.99%; in the experiment on Candida albicans, 2.85%; in the experiment with Cryptococcus neoformans, -7.02%.
Consider `CC(=O)S[C@@H]1CC2=CC(=O)CC[C@]2(C)[C@H]2CC[C@@]3(C)[C@@H](CC[C@@]34CCC(=O)O4)[C@H]12` [SPIRONOLACTONE], for which the Inhibition is 18.33% with Klebsiella pneumoniae, 1.56% with Candida albicans and -2.8% in the experiment on Cryptococcus neoformans.
The like results for `CCN(CC)CCOc1ccc(C(=C(Cl)c2ccccc2)c2ccccc2)cc1.O=C(O)CC(O)(CC(=O)O)C(=O)O` [CLOMIPHENE CITRATE] were, in that order, 12.13%, 7.1% and -20.85%.
As to `Cl.O.OC[C@H]1O[C@@H](n2cnc3c(N[C@H]4CCC[C@@H]4O)ncnc32)[C@@H](O)C1O` (some centres not stated), the values for the Inhibition in the experiment with Klebsiella pneumoniae, in the experiment with Candida albicans and in the experiment on Cryptococcus neoformans were 8.61%, 3.02% and -2.1%, respectively.
The like results for `C[C@]12CCC(=O)C=C1CC[C@@H]1[C@@H]2C(=O)C[C@@]2(C)[C@H]1CC[C@]2(O)C(=O)CO` [CORTISONE] were, in that order, 16.58%, 4.46% and 0.81%.
For `CC(CCCCC(=O)Nc1ccc(C(F)(F)F)cc1)NCCc1c[nH]cn1.O=C(O)/C=C\C(=O)O.O=C(O)/C=C\C(=O)O` (configuration not stated), the Inhibition in the experiment with Klebsiella pneumoniae was 6.44%; in the experiment with Candida albicans it was 2.76%; in the experiment on Cryptococcus neoformans, -4.87%.
Taken in the same sequence, the figures for `CCCCC1=NC2(CCCC2)C(=O)N1Cc1ccc(-c2ccccc2-c2nnn[nH]2)cc1` [IRBESARTAN] were 7.4%, -0.2% and 0.28%.
In the case of `CC(=O)O.CC(C)C[C@H](NC(=O)[C@@H](COC(C)(C)C)NC(=O)[C@H](Cc1ccc(O)cc1)NC(=O)[C@H](CO)NC(=O)[C@H](Cc1c[nH]c2ccccc12)NC(=O)[C@H](Cc1c[nH]cn1)NC(=O)[C@H]1CCC(=O)N1)C(=O)N[C@H](CCCNC(=N)N)C(=O)N1CCC[C@@H]1C(=O)NNC(N)=O`, the Inhibition with Klebsiella pneumoniae is 2.33%; in the experiment with Candida albicans, 2.52%; with Cryptococcus neoformans, -3.07%.
